Compounds with a hit are over-represented: about 4.3% of the library has one in this group of screens.
Anthrax LF inh2: Bacillus anthracis LF protease inhibitors, primary screen, biochemical, multiplex microsphere, MLPCN library | inhibition, % at 10 µM | AID 588501, 2011 | Lethal factor (Bacillus anthracis), P15917 | actives 0.12% (n = 360,000) | multiplex microsphere protease cleavage assay
Target sequence (P15917 whole entry, looked up): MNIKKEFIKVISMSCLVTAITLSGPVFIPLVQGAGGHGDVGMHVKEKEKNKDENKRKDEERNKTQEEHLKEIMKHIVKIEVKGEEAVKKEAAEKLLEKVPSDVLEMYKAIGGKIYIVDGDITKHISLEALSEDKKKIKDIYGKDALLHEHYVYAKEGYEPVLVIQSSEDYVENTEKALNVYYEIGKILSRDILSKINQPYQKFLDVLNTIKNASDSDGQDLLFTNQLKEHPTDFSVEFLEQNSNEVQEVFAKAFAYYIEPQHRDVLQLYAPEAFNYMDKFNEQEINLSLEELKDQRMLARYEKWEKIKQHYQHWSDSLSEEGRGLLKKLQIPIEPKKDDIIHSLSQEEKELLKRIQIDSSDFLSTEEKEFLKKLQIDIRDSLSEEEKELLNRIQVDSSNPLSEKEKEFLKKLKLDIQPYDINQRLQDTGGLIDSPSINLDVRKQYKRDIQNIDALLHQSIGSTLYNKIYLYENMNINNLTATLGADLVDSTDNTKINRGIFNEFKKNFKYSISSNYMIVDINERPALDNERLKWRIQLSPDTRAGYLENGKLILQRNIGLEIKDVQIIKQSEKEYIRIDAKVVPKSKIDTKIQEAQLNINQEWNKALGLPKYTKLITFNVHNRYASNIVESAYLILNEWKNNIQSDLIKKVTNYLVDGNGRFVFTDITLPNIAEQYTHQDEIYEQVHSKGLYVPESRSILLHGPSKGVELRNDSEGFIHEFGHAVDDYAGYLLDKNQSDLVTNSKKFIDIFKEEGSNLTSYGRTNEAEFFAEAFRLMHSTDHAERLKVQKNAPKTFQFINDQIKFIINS
Bead autofluor: compound fluorescence in toxin protease inhibitor counterscreen. compound autofluorescence counterscreen, microsphere flow cytometry; stronger effect = higher value. fluorescence intensity (concentration not given with the values). actives 3.1% (n = 360,000); in the data active = fluorescence intensity above about 16000; inconclusive = no clear call, values can overlap the other calls
BoNT-A LC inh2: BoNT/A light chain protease inhibitors, primary screen, biochemical, flow cytometry, MLPCN library | Botulinum neurotoxin type A light chain protease (Clostridium botulinum A str. ATCC 3502) | multiplex microsphere protease substrate cleavage | inhibition, % at 10 µM | actives 0.17% (n = 360,000) | AID 588499, 2011
PfHsp40 rescue: rescue of yeast from PfHsp40 toxicity, primary screen, S. cerevisiae, ATP luminescence | actives 0.68% (n = 340,000) | AID 504582, 2011 | S. cerevisiae expressing PfHsp40, growth rescue | growth rescue, % at 12.5 µM; in the data active = growth rescue above about 28%, passing the limit was not always enough; inconclusive = no clear call, values can overlap the other calls;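 note: yeast W303a lacking pdr1 and pdr3 grown in galactose medium; growth measured after three days at 30 °C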
BoNT F protease: BoNT/F light chain protease inhibitors, primary screen, biochemical, flow cytometry, MLPCN library; Botulinum neurotoxin type F light chain protease (Clostridium botulinum); Multiplex microsphere protease cleavage assay; inhibition, % at 10 µM; actives 0.22% (n = 360,000); in the data active = inhibition above about 35%, passing the limit was not always enough; inconclusive = no clear call, values can overlap the other calls
MazEF act: activators of E. coli MazEF toxin-antitoxin RNase, primary screen, biochemical, fluorescence, uHTS | Endoribonuclease toxin MazF (Escherichia coli (strain K12)), P0AE70 | FAM/BHQ RNA-DNA oligo cleavage fluorescence, 5 h | activation, % at 20 µM | actives 0.32% (n = 350,000); in the data active = activation above about 50%
Hits are given with their value; n = inactive; u = inconclusive; x = no result given; ! = not active in a repeat. Cut-off read from the data, not from the text of the source, unless noted: active = inhibition above about 30%; inconclusive = no clear call, values can overlap the other calls; inactive = below that.

SMILES | Anthrax LF inh2 | Bead autofluor | BoNT-A LC inh2 | PfHsp40 rescue | BoNT F protease | MazEF act
O=C(Nc1ccc(N2CCCCC2)cc1)c1ccccc1 | n | n | n | n | n | n
O=C(NC(=S)NCCN1CCOCC1)c1ccc(Cl)cc1Cl | n | n | n | n | n | n
CN=C1SC(CC(=O)Nc2ccccc2F)C(=O)N1C (stereo unspecified) | n | n | n | n | n | n
CCCCCC1CC(/C(C)=N/NC(N)=O)OC1=O (stereo unspecified) | n | n | n | n | n | n
CC(NC(=O)c1cc2c(s1)CCCC2)C(C)(C)C (stereo unspecified) | n | 16452 | n | n | n | n
Cn1c(O)c(/C=C2\C=Nc3ccccc32)c(=O)n(C)c1=O | n | n | n | n | n | 141.1
O=C1C(C=NCCCn2ccnc2)=C(O)c2ccccc21 | n | n | n | n | n | n
OCC1OC(n2cnc3c(/C=C(\O)c4ccccc4)ncnc32)C(O)C1O (stereo unspecified) | n | n | n | n | n | n
CCOc1ccc(C(=O)Nc2c3c(nn2-c2cccc(Cl)c2)CS(=O)C3)cc1 (stereo unspecified) | n | 22721 | n | n | n | n
Cc1nc2ccccc2n1CC(O)Cn1c2ccccc2c2ccccc21 (stereo unspecified) | n | n | u | n | n | n
c1ccc(CNc2ncnc3ccccc23)cc1 | n | 20097! | n | n | n | n
Cc1ccccc1-c1nc(CN2CCC(C(=O)NCCCN3CC(C)CC(C)C3)CC2)c(C)o1 (stereo unspecified) | n | 22754 | n | n | n | n
Cc1ccc(-n2ncc(C(=O)NCc3ccc4c(c3)OCO4)c2NC(=O)c2ccco2)cc1C | n | 21894 | u | n | n | n
Cc1ccc(NC(=O)CNc2cccc(Br)c2)cc1S(=O)(=O)N1CCOCC1 | n | n | n | n | n | n
C/C=C/Cn1c(Br)nc2c1c(=O)[nH]c(=O)n2C | n | 22506 | n | n | n | n
COc1ccc(OCCN2C(=O)c3ccccc3C2=O)cc1 | n | n | n | n | n | n
O=C(NCc1ccc2c(c1)OCO2)c1cccc(S(=O)(=O)N2CCCC2)c1 | n | n | n | n | n | n
O=C1C(C=NCCCN2CCCC2=O)=C(O)c2ccccc21 | n | 19393 | n | n | n | n
O=C(c1cc(-c2ccccc2O)on1)N1CCc2ccccc2C1 | n | n | n | n | n | n
CCc1nc2ccc(C(=O)NCCCn3ccnc3)cn2c1N(C)Cc1cccs1 | n | n | n | x | n | x
Cc1cc(F)ccc1S(=O)(=O)N(C(=O)c1ccncc1)c1ccc(OC(=O)c2ccncc2)cc1 | n | n | n | 422 | n | n
C=CCn1c(COc2ccccc2)nnc1SCC(=O)N/N=C/c1cc(Cl)ccc1O | n | n | n | 43.8 | n | n
Oc1ccc(-c2cc(-c3ccc(O)cc3)nc(-c3ccccc3)n2)cc1 | n | n | n | n | n | 59
CCCCCCCn1c(NC(=O)CC)nc2ccccc21 | n | n | n | 93 | u | n
CC(Sc1nnc(-c2ccccc2F)n1C1CC1)C(=O)NC(N)=O (stereo unspecified) | n | n | n | n | n | n
SMILES | Anthrax LF inh2 | Bead autofluor | BoNT-A LC inh2 | PfHsp40 rescue | BoNT F protease | MazEF act
CN1CCNC(=O)C1CC(=O)O (stereo unspecified) | n | 22031 | u | n | n | n
CCOC(=O)CC(=O)Nc1ccccc1C(=O)O | n | n | n | n | n | n
O=C(Nc1ccc(F)cc1)NC1CCN(Cc2nnnn2Cc2ccco2)CC1 | n | 22240 | u | n | n | n
CC(C)NC(=O)c1cc2c(=O)n3ccccc3nc2s1 | n | n | n | n | n | n
CCCCN1CC(=O)N2[C@H]3c4cc(Cl)ccc4OC[C@@H]3[C@H](c3ccccc3)[C@]2(C)C1=O | n | n | n | n | n | n
CCO/C=C1/C(=O)N(C(C)=O)c2ccccc21 | n | 22792 | u | n | n | n
CC(C)NS(=O)(=O)c1ccc(Oc2ncc(C(F)(F)F)cc2Cl)cc1 | n | n | n | n | n | n
O=C(Nc1ccccc1F)NC1CCN(Cc2nnnn2Cc2ccc(F)cc2)CC1 | n | 23538 | n | n | n | n
Cc1ccc(CC2C(=O)N(C)C(=O)N(C)C2=O)s1 | n | 21258 | u | n | n | n
Cc1ccc(Oc2ccc(NC(=O)c3ccco3)cc2)cc1 | n | 16687 | n | n | n | n
COCc1cc(C)nc(Nc2ccccc2C)c1C#N | n | 20149 | u | n | n | n
CCC(NC(=O)c1cccc(Cn2cc([N+](=O)[O-])cn2)c1)c1ccc(C(C)C)cc1 (stereo unspecified) | n | n | n | n | n | n
Cc1ccc(NC(=O)CSc2nnc(-c3cnccn3)n2-c2ccccc2)cc1 | n | 16733 | u | n | n | n
CCC(CO)NC(=O)c1cc2c(s1)CCC2 (stereo unspecified) | n | n | n | n | n | n
O=C(NCC(=O)N1CCN(c2ccccn2)CC1)c1ccc(Br)o1 | n | n | n | n | n | n
CC(=O)Nc1ccc(C=NNc2ccc([N+](=O)[O-])cn2)cc1 | n | n | n | n | n | n
Cc1cc(Oc2ccccc2)nc(SCC(=O)Nc2ccc(Cl)cc2Cl)n1 | n | 18063 | u | n | n | n
CCCNCc1cc(OC)c(OCC(=O)Nc2ccccc2)cc1Br | n | n | n | n | n | n
COC(=O)Cn1cc(C=C2C(=O)NC(=O)NC2=O)c2ccccc21 | n | n | n | n | 42 | n
O=c1[nH]c2ccccc2nc1/C=C/c1ccc(F)cc1 | n | n | n | n | n | 849
Cc1cc(=O)oc2cc(OC(=O)CCN3C(=O)c4ccccc4C3=O)ccc12 | n | 22230 | n | n | n | n
O=C(CSc1ccccn1)N1CCN(c2ccc(Cl)cc2)CC1 | n | 21847 | u | n | n | n
CCC(C)NC(=O)COc1ccc(Br)c(C)c1 (stereo unspecified) | n | 20456 | n | n | n | n
CCNC(=O)CC1SC(=Nc2cccc(Cl)c2C)N(C)C1=O (stereo unspecified) | n | 16300 | n | n | n | n
CC(C)OC(=O)c1cccnc1SCc1cc(=O)n2ccccc2n1 | n | 24425 | n | n | n | n
O=C(CCN1C(=O)/C(=C/c2ccccc2)SC1=S)NNC(=O)c1ccncc1 | n | n | n | n | n | 135
Cc1ccc(NCC(=O)N/N=C\c2ccc([N+](=O)[O-])o2)cc1 | n | n | n | n | n | n
O=C(CCCn1c(=S)[nH]c2ccccc2c1=O)NC1CCCC1 | n | 16938 | n | n | n | n

Compound activity from PubChem BioAssay.
